Reference: PubChem BioAssay (NCATS)
Records with an inconclusive call do not appear. The source made the active and inactive calls. The call rests on the fitted dose curve; in most records, active means well fitted inhibition curve with a large enough effect; inconclusive means small, poorly fitted or top-dose-only effect; inactive means flat fitted curve, though single readings scatter.
Potency means the concentration at half of the fitted maximal effect.

Experiment: BET inhibitor-based combinations targeting novel dependencies in MECOM-rearranged (r) AML: AML-191 cell line (AID 2202236; further: nearly all actives have a fitted effect of over 35% in size;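 on viability (% of control): plate controls were vehicle wells for no effect and wells without cells for full effect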)
Details: AML-191 viability, CellTiter-Glo luminescence, 48 h; series mostly up to 46 µM; viability (% of control): at the top concentration
Outline: (§1)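 A 48 hr incubation preceded viability reading by CellTiter-Glo, with 15 min room-temperature development. Dose series had 11 points; normalization used DMSO and empty wells; AUC was computed and mean-centered per line as Z-AUC.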
With `CO[C@H]1CCC(O[C@H]2C[C@H]([C@]3(C)CC[C@]4(C[C@H](O)[C@@H](C)[C@@H]([C@@H](C)/C=C(\C)C(=O)[C@H](C)C[C@H](C)C(=O)O)O4)O3)O[C@]3(O[C@@H]([C@H]4O[C@@](O)(CO)[C@H](C)C[C@@H]4C)C[C@@H]3C)[C@@H]2C)O[C@@H]1C` (some centres undefined) the Potency was 1660 nM (active).
For `COC[C@H]1OC(=O)c2coc3c2[C@@]1(C)C1=C(C3=O)[C@@H]2CC[C@H](O)[C@@]2(C)C[C@H]1OC(C)=O`, the Potency was 7420 nM (active).
With `COc1cc([C@@H]2c3cc4c(cc3[C@@H](O)C3COC(=O)C32)OCO4)cc(OC)c1O` (some centres undefined) the Potency was 296 nM (active).
For `Cn1c(CCCCCCC(=O)NO)nc2cc(N(CCCl)CCCl)ccc21`, the Potency was 2630 nM (active).
With `C#CCN(C)[C@H](C)Cc1ccccc1` the “viability (% of control)” value was 91.7% (inactive).
For `C[C@H]1CCC/C=C/C2C[C@H](O)C[C@H]2[C@H](O)/C=C/C(=O)O1` (some centres undefined), the Potency was 332 nM (active).
In the case of `CC1(C)CC(O)CC(C)(C)N1O`, the “viability (% of control)” value is reported as 95.7% (inactive).
In the case of `CC(C)[C@]12O[C@H]1[C@@H]1O[C@@]13[C@@]1(C)CCC4=C(COC4=O)[C@@H]1C[C@@H]1O[C@@]13C2=O`, the Potency is reported as 83.3 nM (active).
In the case of `C[C@]12CC[C@@H]3[C@@H](CCC4=CC(=O)CC[C@@H]43)[C@@H]1CC[C@@H]2OC(=O)CCc1ccccc1`, the “viability (% of control)” value is reported as 93.1% (inactive).
With `COCC1(CO)C(=O)C2CCN1CC2` (centres undefined) the Potency was 10500 nM (active).
With `COc1cc2c(cc1F)C(c1ccccc1Cl)=Nc1c(n[nH]c1C)N2` the Potency was 1660 nM (active).
For `CC(=O)OC[C@H]1O[C@@H]([S-])[C@H](OC(C)=O)[C@@H](OC(C)=O)[C@@H]1OC(C)=O.CC[PH+](CC)CC.[Au]`, the Potency was 1050 nM (active).
For `C[C@@H]1CC[C@@]2(OC1)O[C@H]1C[C@H]3[C@@H]4CC=C5C[C@@H](O[C@@H]6O[C@H](CO)[C@@H](O[C@@H]7O[C@@H](C)[C@H](O)[C@@H](O)[C@H]7O)[C@H](O)[C@H]6O[C@@H]6O[C@@H](C)[C@H](O)[C@@H](O)[C@H]6O)CC[C@]5(C)[C@H]4CC[C@]3(C)[C@H]1[C@@H]2C`, the Potency was 5250 nM (active).
For `O=C(Nc1ccncc1)C(=O)c1cn(Cc2ccc(Cl)cc2)c2ccccc12`, the Potency was 263 nM (active).
In the case of `C/C(=C\c1csc(C)n1)[C@@H]1C[C@@H]2O[C@]2(C)CCC[C@H](C)[C@H](O)[C@@H](C)C(=O)C(C)(C)[C@@H](O)CC(=O)O1`, the Potency is reported as 10.5 nM (active).

Experiment: BET inhibitor-based combinations targeting novel dependencies in MECOM-rearranged (r) AML: AML-194 cell line (AID 2202237; further: nearly all actives have a fitted effect of over 40% in size;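 on viability (% of control): plate controls were vehicle wells for no effect and wells without cells for full effect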)
Details: AML-194 (MECOM-r AML) viability, CellTiter-Glo, 48 h; series mostly up to 46 µM; viability (% of control): at the top concentration
Outline: as §1
For `COc1cc2cc(c1Cl)N(C)C(=O)C[C@H](OC(=O)C(C)C)[C@]1(C)O[C@@H]1[C@H](C)[C@@H]1C[C@@](O)(NC(=O)O1)[C@H](OC)/C=C/C=C(\C)C2`, the “viability (% of control)” value was 17.7% (inactive).
In the case of `CO[C@H]1CCC(O[C@H]2C[C@H]([C@]3(C)CC[C@]4(C[C@H](O)[C@@H](C)[C@@H]([C@@H](C)/C=C(\C)C(=O)[C@H](C)C[C@H](C)C(=O)O)O4)O3)O[C@]3(O[C@@H]([C@H]4O[C@@](O)(CO)[C@H](C)C[C@@H]4C)C[C@@H]3C)[C@@H]2C)O[C@@H]1C` (some centres undefined), the Potency is reported as 263 nM (active).
In the case of `COc1cc([C@@H]2c3cc4c(cc3[C@@H](O)C3COC(=O)C32)OCO4)cc(OC)c1O` (some centres undefined), the Potency is reported as 332 nM (active).
In the case of `Cn1c(CCCCCCC(=O)NO)nc2cc(N(CCCl)CCCl)ccc21`, the Potency is reported as 2950 nM (active).
With `N[C@@H]1C[C@H]1c1ccccc1` the “viability (% of control)” value was 103% (inactive).
With `COC[C@@H](NC(C)=O)C(=O)NCc1ccccc1` the “viability (% of control)” value was 119% (inactive).
With `CC1(C)CC(O)CC(C)(C)N1O` the “viability (% of control)” value was 113% (inactive).
For `CC(C)[C@]12O[C@H]1[C@@H]1O[C@@]13[C@@]1(C)CCC4=C(COC4=O)[C@@H]1C[C@@H]1O[C@@]13C2=O`, the Potency was 332 nM (active).
For `CN(C)NC(=O)CCC(=O)O`, the “viability (% of control)” value was 105% (inactive).
With `C[C@]12CC[C@@H]3[C@@H](CCC4=CC(=O)CC[C@@H]43)[C@@H]1CC[C@@H]2OC(=O)CCc1ccccc1` the “viability (% of control)” value was 102% (inactive).
In the case of `COc1cc2c(cc1F)C(c1ccccc1Cl)=Nc1c(n[nH]c1C)N2`, the Potency is reported as 2350 nM (active).
With `CC(=O)OC[C@H]1O[C@@H]([S-])[C@H](OC(C)=O)[C@@H](OC(C)=O)[C@@H]1OC(C)=O.CC[PH+](CC)CC.[Au]` the Potency was 2950 nM (active).
With `C[C@@H]1CC[C@@]2(OC1)O[C@H]1C[C@H]3[C@@H]4CC=C5C[C@@H](O[C@@H]6O[C@H](CO)[C@@H](O[C@@H]7O[C@@H](C)[C@H](O)[C@@H](O)[C@H]7O)[C@H](O)[C@H]6O[C@@H]6O[C@@H](C)[C@H](O)[C@@H](O)[C@H]6O)CC[C@]5(C)[C@H]4CC[C@]3(C)[C@H]1[C@@H]2C` the Potency was 8330 nM (active).
In the case of `C/C(=C\c1csc(C)n1)[C@@H]1C[C@@H]2O[C@]2(C)CCC[C@H](C)[C@H](O)[C@@H](C)C(=O)C(C)(C)[C@@H](O)CC(=O)O1`, the Potency is reported as 11.8 nM (active).
